How the values were obtained:
Conditions in all cases: concentration: 1 μM, replicates: in singlicate; n = 1
EPHA7 = test system: EPHA7
EPHA8 = test system: EPHA8
EPHB1 = test system: EPHB1
EPHB2 = test system: EPHB2
EPHB3 = test system: EPHB3
EPHB4 = test system: EPHB4
EPHB6 = test system: EPHB6
ERBB2 = test system: ERBB2
ERBB3 = test system: ERBB3
ERBB4 = test system: ERBB4
ERK1 = test system: T1, ERK1
T1 construct: gene MAPK3

ERK2 = test system: T2, ERK2
T2 construct: gene MAPK1

ERK3 = test system: T3, ERK3
T3 construct: gene MAPK6

ERK4 = test system: T4, ERK4
T4 construct: gene MAPK4

ERK5 = test system: T5, ERK5
T5 construct: gene MAPK7

ERK8 = test system: T6, ERK8
T6 construct: gene MAPK15

ERN1 = test system: ERN1
FAK = test system: T7, FAK
T7 construct: gene PTK2

FER = test system: FER
FES = test system: FES
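Note: KINOMEscan kinase panel screen.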

| Compound | %Inh (EPHA7) [%] | %Inh (EPHA8) [%] | %Inh (EPHB1) [%] | %Inh (EPHB2) [%] | %Inh (EPHB3) [%] | %Inh (EPHB4) [%] | %Inh (EPHB6) [%] | %Inh (ERBB2) [%] | %Inh (ERBB3) [%] | %Inh (ERBB4) [%] | %Inh (ERK1) [%] | %Inh (ERK2) [%] | %Inh (ERK3) [%] | %Inh (ERK4) [%] | %Inh (ERK5) [%] | %Inh (ERK8) [%] | %Inh (ERN1) [%] | %Inh (FAK) [%] | %Inh (FER) [%] | %Inh (FES) [%] |
| --- | --- | --- | --- | --- | --- | --- | --- | --- | --- | --- | --- | --- | --- | --- | --- | --- | --- | --- | --- | --- |
| CC(C)c1nc(-c2cccc(NS(=O)(=O)c3c(F)cccc3F)c2)c(-c2ccnc(Nc3ccc(N4CCOCC4)nc3)n2)s1.Cl [GSK1723980] | 0 | 93 | 24 | 0 | 0 | 0 | 97.4 | 86 | 97.8 | 95 | 0 | 0 | 0 | 0 | 0 | 97.9 | 50 | 0 | 49 | 18 |
| Nc1ncc(-c2ccc3nccc(-c4ccncc4)c3c2)cc1S(=O)(=O)N1CCCCC1 [GSK1693850] | 3 | 8 | 0 | 15 | 0 | 8 | 43 | 31 | 0 | 20 | 0 | 0 | 0 | 13 | 11 | 38 | 1 | 0 | 32 | 0 |
| CCOc1nccc(-c2c(-c3ccc(F)cc3)ncn2C2CCNCC2)n1 [SB-249175] | 0 | 0 | 0 | 11 | 0 | 0 | 14 | 5 | 36 | 30 | 0 | 0 | 26 | 13 | 12 | 2 | 1 | 0 | 9 | 0 |
| CN(c1ccc(NC(=O)N2CCN(CCCN3CCOCC3)CC2)cc1)c1ccnc(Nc2ccc(CS(C)(=O)=O)cc2)n1.Cl [GW830899] | 0 | 0 | 0 | 4 | 0 | 22 | 81 | 2 | 17 | 0 | 0 | 0 | 0 | 8 | 0 | 0 | 0 | 34 | 10 | 0 |
| Nc1ncnc2scc(-c3ccc(NC(=O)Cc4cc(F)ccc4F)cc3)c12.O=C(O)C(F)(F)F [SB-731254-M] | 4 | 0 | 0 | 15 | 0 | 5 | 98.8 | 39 | 0 | 53 | 0 | 0 | 0 | 11 | 28 | 0 | 34 | 4 | 4 | 0 |

Source: PMC5540273 (PLoS ONE, 2017)
